Results filed as inconclusive are left out. A structure can be active in one record and inactive in another. Activity calls are given as the source filed them. The calls were made as follows, unless noted: active = hit-call score of the fitted dose curve at least 0.9, where 1 is the maximum; inactive = score below 0.9. Starred links: 1 amine or outer side, 2 acyl side, 3 side chain; linkers in the order of their positions; H or OH if unused. Positions of bridges follow the written chain, without caps; N, C: chain ends. Non-standard residues stand in square brackets, D forms with d. Residues, ends and D or L forms follow the SMILES beside them. Adda = CO[C@@H](Cc1ccccc1)[C@@H](C)/C=C(C)/C=C/[C@H](N[*:1])[C@H](C)C(=O)[*:2]; dAsp(3S-Me) = C[C@H](C(=O)[*:3])[C@@H](N[*:1])C(=O)[*:2]; d(γGlu) = O=C(O)[C@@H](CCC(=O)[*:2])N[*:1]; NMeDha = C=C(NC)C(=O)O
experiment: CCTE_Harrill_HTTr_CellCount_MCF7: CCTE's Cell Proliferation Assessment for the High-Throughput Transcriptomics (HTTr) Platform, Harrill Lab (AID 2284012; active = hit-call score of the fitted dose curve at least 0.9, where 1 is the maximum;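 also: cells exposed to compound for six hours; intended direction is loss of nuclei count meaning fewer cells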)
Method in brief: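 Cell count served as viability reporter: loss of Hoechst-stained nuclei, counted by high content imaging, marks decreased growth or survival. Exposure was 6 h in MCF-7 cells across eight concentrations, with DMSO as baseline.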

Compound | outcome
Clc1c(Cl)c(Cl)c2c(c1Cl)Oc1c(Cl)c(Cl)c(Cl)c(Cl)c1O2 | inactive
C=C1C(=O)N[C@H](C)C(=O)N[C@H](CC(C)C)C(=O)N[C@@H](C(=O)O)[C@H](C)C(=O)N[C@@H](CCCN=C(N)N)C(=O)N[C@@H](/C=C/C(C)=C/[C@H](C)[C@H](Cc2ccccc2)OC)[C@H](C)C(=O)N[C@@H](C(=O)O)CCC(=O)N1C (R[Adda][d(γGlu)][NMeDha][dA][dL][dAsp(3S-Me)]-OH; lactam N-7) | inactive
FC(F)(F)c1ccc(OCCCOc2c(Cl)cc(OCC=C(Cl)Cl)cc2Cl)nc1 | inactive
O=C1CCO1 | inactive
CCCCOC(=O)N(C)SN(C)C(=O)Oc1cccc2c1OC(C)(C)C2 | inactive
COCCOC(C)=O | inactive
O=c1[nH]c2c(c(=O)n1C1CCCCC1)CCC2 | inactive
CCCCC(CC)COC(=O)c1cc(Br)c(Br)c(Br)c1Br (stereo unspecified) | inactive
ClC=C(Cl)CCl | inactive
O=S1OC[C@@H]2[C@H](CO1)[C@]1(Cl)C(Cl)=C(Cl)[C@]2(Cl)C1(Cl)Cl (stereo partly specified) | inactive
CNC(=O)Oc1cccc(C(C)C)c1 | inactive
COP(=S)(Oc1cc(Cl)c(Br)cc1Cl)c1ccccc1 (stereo unspecified) | inactive
Cc1cc(N)ccc1N | inactive
CC(C)(C)OOC(C)(C)C#CC(C)(C)OOC(C)(C)C | inactive
O=C(O)CCCOC(=O)c1ccccc1C(=O)O | inactive

experiment: CCTE_Shafer_MEA_acute_burst_number: CCTE's Neural Acute Assay for Single-Electrode Bursts, Shafer Lab (AID 2284013)
Method in brief: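 Primary rat cortical neurons on 16-electrode MEA wells, DIV 13 or 15, exposed to compound (0.03-40 uM; ≥3 wells); 40-min recordings at 37 C before and after treatment. Burst count expressed as percent change from baseline, DMSO as negative control.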

Compound | outcome
CP(=O)(O)CCC(N)C(=O)O (stereo unspecified) | inactive
O=C(O)CNCP(=O)(O)O | inactive
C#CCN(C)[C@H](C)Cc1ccccc1 | inactive
CC1(C)[C@@H](C=C(Cl)Cl)[C@@H]1C(=O)O[C@@H](C#N)c1ccc(F)c(Oc2ccccc2)c1 | inactive
CP(=O)(O)CC[C@H](N)C(=O)O | inactive

experiment: CCTE_Shafer_MEA_acute_burst_duration_mean: CCTE's Neural Acute Assay for Mean Burst Duration, Shafer Lab (AID 2284014);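 also: hits are decreases in mean burst duration relative to DMSO controls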
Method in brief: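 Mean burst duration was compared between a 40 min baseline and a 40 min recording in the presence of compound (0.03-40 uM, 37 C), giving percent change per well. Cultures were rat cortical neurons at DIV 13 or 15; wells needed ≥10 active electrodes.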

Compound | AC50 | outcome
CP(=O)(O)CCC(N)C(=O)O (stereo unspecified) | 35 µM (active) | –
O=C(O)CNCP(=O)(O)O | – | inactive
C#CCN(C)[C@H](C)Cc1ccccc1 | 8.86 µM (active) | –
CC1(C)[C@@H](C=C(Cl)Cl)[C@@H]1C(=O)O[C@@H](C#N)c1ccc(F)c(Oc2ccccc2)c1 | – | inactive
CP(=O)(O)CC[C@H](N)C(=O)O | – | inactive

experiment: CCTE_Shafer_MEA_acute_per_burst_spike_number_mean: CCTE's Neural Acute Assay for Average Number of Spikes Per Burst, Shafer Lab (AID 2284015);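 also: hits are decreases in mean spikes per burst versus baseline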
Method in brief: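 Primary rat cortical neurons on 48-well MEA plates, treated on DIV 13 or 15 at 0.03-40 uM. Spontaneous activity recorded 40 min before and 40 min after compound at 37 C; percent change in mean spikes per single-electrode burst per well, fitted in the loss direction versus DMSO.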

Compound | AC50 | outcome
CP(=O)(O)CCC(N)C(=O)O (stereo unspecified) | 50 µM (active) | –
O=C(O)CNCP(=O)(O)O | – | inactive
C#CCN(C)[C@H](C)Cc1ccccc1 | – | inactive
CC1(C)[C@@H](C=C(Cl)Cl)[C@@H]1C(=O)O[C@@H](C#N)c1ccc(F)c(Oc2ccccc2)c1 | 0.842 µM (active) | –
CP(=O)(O)CC[C@H](N)C(=O)O | – | inactive

experiment: CCTE_Shafer_MEA_acute_interburst_interval_mean: CCTE's Neural Acute Assay for Mean Interburst Interval, Shafer Lab (AID 2284016);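 also: percent change of mean interburst interval versus each well's own pre-dose baseline; curves fitted for decrease in interburst interval relative to DMSO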
Method in brief: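 Primary rat cortical neurons on 16-electrode MEA wells were recorded 40 min at baseline on DIV 13 or 15, then 40 min after compound (0.03-40 uM), at 37 C. Value is percent change in mean interburst interval per well, DMSO as negative control.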

Compound | outcome | AC50
CP(=O)(O)CCC(N)C(=O)O (stereo unspecified) | inactive | –
O=C(O)CNCP(=O)(O)O | inactive | –
C#CCN(C)[C@H](C)Cc1ccccc1 | – | 15 µM (active)
CC1(C)[C@@H](C=C(Cl)Cl)[C@@H]1C(=O)O[C@@H](C#N)c1ccc(F)c(Oc2ccccc2)c1 | – | 2.35 µM (active)
CP(=O)(O)CC[C@H](N)C(=O)O | inactive | –

experiment: CCTE_Shafer_MEA_acute_burst_percentage_mean: CCTE's Neural Acute Assay for Percentage of Spikes in a Burst, Shafer Lab (AID 2284017);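 as to AC50: curve fitted for loss of signal so potency reflects decreased burst percentage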
Method in brief: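 Primary rat cortical neurons on 16-electrode MEA wells; 40 min baseline recorded at DIV 13 or 15, then 40 min after compound (0.03-40 uM) at 37 C. Well-mean fraction of spikes in single-electrode bursts; percent change from baseline, DMSO as negative control.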

Compound | outcome | AC50
CP(=O)(O)CCC(N)C(=O)O (stereo unspecified) | inactive | –
O=C(O)CNCP(=O)(O)O | inactive | –
C#CCN(C)[C@H](C)Cc1ccccc1 | inactive | –
CC1(C)[C@@H](C=C(Cl)Cl)[C@@H]1C(=O)O[C@@H](C#N)c1ccc(F)c(Oc2ccccc2)c1 | – | 1.95 µM (active)
CP(=O)(O)CC[C@H](N)C(=O)O | inactive | –

experiment: CCTE_Shafer_MEA_acute_burst_percentage_std: CCTE's Neural Acute Assay for Standard Deviation of Burst Percentage, Shafer Lab (AID 2284018);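 also: fitted in the negative direction so actives lower burst percentage SD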
Method in brief: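 Value is percent change from baseline in the across-electrode SD of spikes-in-bursts percentage, wells with >/= 10 active electrodes. Acute 40-min exposure to 0.03-40 uM on DIV 13 or 15 rat cortical cultures, recorded at 37 C after 40-min baseline.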

Compound | outcome | AC50
CP(=O)(O)CCC(N)C(=O)O (stereo unspecified) | inactive | –
O=C(O)CNCP(=O)(O)O | inactive | –
C#CCN(C)[C@H](C)Cc1ccccc1 | inactive | –
CC1(C)[C@@H](C=C(Cl)Cl)[C@@H]1C(=O)O[C@@H](C#N)c1ccc(F)c(Oc2ccccc2)c1 | – | 7.77 µM (active)
CP(=O)(O)CC[C@H](N)C(=O)O | inactive | –

experiment: CCTE_Shafer_MEA_acute_per_network_burst_electrodes_number_mean: CCTE's Neural Acute Assay for Mean Number of Electrodes in a Network Burst, Shafer Lab (AID 2284021);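 also: curves fitted for decreases only so hits reduce electrodes per burst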
Method in brief: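 Rat primary cortical neurons on 48-well MEAs, DIV 13 or 15, were treated at 0.03-40 uM. Spikes were detected at 8x rms noise and recorded at 37 C. The mean electrodes per network burst in a 40 min exposure recording was expressed as percent change from a 40 min baseline.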

Compound | outcome | AC50
CP(=O)(O)CCC(N)C(=O)O (stereo unspecified) | inactive | –
O=C(O)CNCP(=O)(O)O | inactive | –
C#CCN(C)[C@H](C)Cc1ccccc1 | inactive | –
CC1(C)[C@@H](C=C(Cl)Cl)[C@@H]1C(=O)O[C@@H](C#N)c1ccc(F)c(Oc2ccccc2)c1 | – | 1.68 µM (active)
CP(=O)(O)CC[C@H](N)C(=O)O | inactive | –

experiment: CCTE_Shafer_MEA_acute_network_burst_percentage: CCTE's Neural Acute Assay for Percentage of Network Bursts, Shafer Lab (AID 2284022);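 also: curves fitted for loss so actives lower network burst percentage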
Method in brief: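 Rat primary cortical neuron networks on 48-well MEA plates, DIV 13 or 15, treated acutely with compound (0.03-40 uM, at least three wells). Percent of spikes within network bursts compared between 40-min recordings before and during exposure at 37 C, expressed as percent change.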

Compound | outcome | AC50
CP(=O)(O)CCC(N)C(=O)O (stereo unspecified) | inactive | –
O=C(O)CNCP(=O)(O)O | inactive | –
C#CCN(C)[C@H](C)Cc1ccccc1 | inactive | –
CC1(C)[C@@H](C=C(Cl)Cl)[C@@H]1C(=O)O[C@@H](C#N)c1ccc(F)c(Oc2ccccc2)c1 | – | 1.32 µM (active)
CP(=O)(O)CC[C@H](N)C(=O)O | inactive | –

experiment: CCTE_Shafer_MEA_acute_cross_correlation_HWHM: CCTE's Neural Acute Assay for Cross Correlation at Half Width at Half Maximum, Shafer Lab (AID 2284026);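 also: percent change per well from pre-dose baseline in spike cross-correlogram half width; hits are a decrease in cross-correlogram half width relative to DMSO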;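 as to outcome: spontaneous network firing of rat primary cortical neurons on multiwell microelectrode arrays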
Method in brief: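 Rat primary cortical neurons on 48-well MEA plates; 40-min baseline and 40-min post-exposure recordings at 37 C on DIV 13 or 15, compounds 0.03-40 uM. Spikes detected at 8x rms noise; percent change in cross-correlogram HWHM per well vs baseline.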

Compound | outcome | AC50
CP(=O)(O)CCC(N)C(=O)O (stereo unspecified) | inactive | –
O=C(O)CNCP(=O)(O)O | inactive | –
C#CCN(C)[C@H](C)Cc1ccccc1 | inactive | –
CC1(C)[C@@H](C=C(Cl)Cl)[C@@H]1C(=O)O[C@@H](C#N)c1ccc(F)c(Oc2ccccc2)c1 | inactive | –
CP(=O)(O)CC[C@H](N)C(=O)O | inactive | 36.5 µM (active)

experiment: CCTE_Shafer_MEA_acute_synchrony_index: CCTE's Neural Acute Assay for Synchrony, Shafer Lab (AID 2284027);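 also: network synchrony index of spontaneous spiking in primary rat cortical neurons on MEAs; fitted for loss of signal so actives lower synchrony relative to DMSO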
Method in brief: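 Plates equilibrated 20 min at 37 C, baseline recorded 40 min, compound (0.03-40 uM) added, then 40 min more recorded. Cells: primary rat cortical neurons, DIV 13 or 15. Per-well synchrony index change analysed in negative direction against DMSO.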

Compound | outcome | AC50
CP(=O)(O)CCC(N)C(=O)O (stereo unspecified) | inactive | –
O=C(O)CNCP(=O)(O)O | inactive | –
C#CCN(C)[C@H](C)Cc1ccccc1 | inactive | –
CC1(C)[C@@H](C=C(Cl)Cl)[C@@H]1C(=O)O[C@@H](C#N)c1ccc(F)c(Oc2ccccc2)c1 | – | 0.512 µM (active)
CP(=O)(O)CC[C@H](N)C(=O)O | inactive | –

Source: PubChem BioAssay (EPA / NIEHS)
